target: AgAbp1; test: SPOT peptide array binding signal intensity (averaged, normalized) (arbitrary units (background-subtracted, floor 0; scale differs between SH3 domains)); higher = stronger binding of the SH3 domain to the peptide
Protocol: (§1)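 GST-tagged SH3 domains from S. cerevisiae (Sc), A. gossypii (Ag), C. albicans (Ca) and S. pombe (Sp) were incubated at 10 ug/ml overnight at 4 C on cellulose SPOT membranes carrying 292 synthetic 15-mer peptides mined from the S. cerevisiae proteome (cysteines replaced by serines). Binding was detected with anti-GST antibody, HRP secondary and chemiluminescence, quantified with Genespotter, and reported as normalized spot intensities averaged over biological replicates.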

Binder | SPOT peptide array binding signal intensity
RLSRLLLSLPPESFT | 21.5

target: AgBbc1; test: as above
Protocol: as §1

Binder | SPOT peptide array binding signal intensity
RLSRLLLSLPPESFT | 5.5

target: AgBem1-D1; test: as above
Protocol: as §1

Binder | SPOT peptide array binding signal intensity
RLSRLLLSLPPESFT | 356

target: AgBzz1-D1; test: as above
Protocol: as §1

Binder | SPOT peptide array binding signal intensity
RLSRLLLSLPPESFT | 101

target: AgBzz1-D2; test: as above
Protocol: as §1

Binder | SPOT peptide array binding signal intensity
RLSRLLLSLPPESFT | 145

target: AgCyk3; test: as above
Protocol: as §1

Binder | SPOT peptide array binding signal intensity
RLSRLLLSLPPESFT | 2

target: AgFus1; test: as above
Protocol: as §1

Binder | SPOT peptide array binding signal intensity
RLSRLLLSLPPESFT | 878

target: AgHof1; test: as above
Protocol: as §1

Binder | SPOT peptide array binding signal intensity
RLSRLLLSLPPESFT | 96.5

target: AgHse1; test: as above
Protocol: as §1

Binder | SPOT peptide array binding signal intensity
RLSRLLLSLPPESFT | 1240

target: AgLsb1; test: as above
Protocol: as §1

Binder | SPOT peptide array binding signal intensity
RLSRLLLSLPPESFT | 17.8

target: AgLsb4; test: as above
Protocol: as §1

Binder | SPOT peptide array binding signal intensity
RLSRLLLSLPPESFT | 108

target: AgMyo5; test: as above
Protocol: as §1

Binder | SPOT peptide array binding signal intensity
RLSRLLLSLPPESFT | ≤ 0

target: AgNbp2; test: as above
Protocol: as §1

Binder | SPOT peptide array binding signal intensity
RLSRLLLSLPPESFT | 47.5

target: AgRvs167; test: as above
Protocol: as §1

Binder | SPOT peptide array binding signal intensity
RLSRLLLSLPPESFT | 6.5

target: AgSho1; test: as above
Protocol: as §1

Binder | SPOT peptide array binding signal intensity
RLSRLLLSLPPESFT | 70

target: AgSla1-D1-D2; test: as above
Protocol: as §1

Binder | SPOT peptide array binding signal intensity
RLSRLLLSLPPESFT | 85

target: AgSla1-D3; test: as above
Protocol: as §1

Binder | SPOT peptide array binding signal intensity
RLSRLLLSLPPESFT | 5.5

target: CaAbp1-D1; test: as above
Protocol: as §1

Binder | SPOT peptide array binding signal intensity
RLSRLLLSLPPESFT | 152

target: CaAbp1-D2; test: as above
Protocol: as §1

Binder | SPOT peptide array binding signal intensity
RLSRLLLSLPPESFT | 48

target: CaBbc1; test: as above
Protocol: as §1

Binder | SPOT peptide array binding signal intensity
RLSRLLLSLPPESFT | 73.5

target: CaBem1-D1; test: as above
Protocol: as §1

Binder | SPOT peptide array binding signal intensity
RLSRLLLSLPPESFT | 1

target: CaBzz1-D1; test: as above
Protocol: as §1

Binder | SPOT peptide array binding signal intensity
RLSRLLLSLPPESFT | 46

target: CaBzz1-D2; test: as above
Protocol: as §1

Binder | SPOT peptide array binding signal intensity
RLSRLLLSLPPESFT | 138

target: CaCyk3; test: as above
Protocol: as §1

Binder | SPOT peptide array binding signal intensity
RLSRLLLSLPPESFT | 17

target: CaFus1; test: as above
Protocol: as §1

Binder | SPOT peptide array binding signal intensity
RLSRLLLSLPPESFT | 3850

target: CaHof1; test: as above
Protocol: as §1

Binder | SPOT peptide array binding signal intensity
RLSRLLLSLPPESFT | 0.5

target: CaHse1; test: as above
Protocol: as §1

Binder | SPOT peptide array binding signal intensity
RLSRLLLSLPPESFT | 33.5

target: CaLsb1; test: as above
Protocol: as §1

Binder | SPOT peptide array binding signal intensity
RLSRLLLSLPPESFT | 1.5

target: CaLsb4; test: as above
Protocol: as §1

Binder | SPOT peptide array binding signal intensity
RLSRLLLSLPPESFT | 37.5

target: CaMyo5; test: as above
Protocol: as §1

Binder | SPOT peptide array binding signal intensity
RLSRLLLSLPPESFT | 28

target: CaNbp2; test: as above
Protocol: as §1

Binder | SPOT peptide array binding signal intensity
RLSRLLLSLPPESFT | 287

target: CaRvs167; test: as above
Protocol: as §1

Binder | SPOT peptide array binding signal intensity
RLSRLLLSLPPESFT | 64.2

target: CaRvs167-3; test: as above
Protocol: as §1

Binder | SPOT peptide array binding signal intensity
RLSRLLLSLPPESFT | 1010

target: CaSho1; test: as above
Protocol: as §1

Binder | SPOT peptide array binding signal intensity
RLSRLLLSLPPESFT | 588

target: CaSla1-D1-D2; test: as above
Protocol: as §1

Binder | SPOT peptide array binding signal intensity
RLSRLLLSLPPESFT | ≤ 0

target: CaSla1-D3; test: as above
Protocol: as §1

Binder | SPOT peptide array binding signal intensity
RLSRLLLSLPPESFT | 45.5

target: ScAbp1; test: as above
Protocol: as §1

Binder | SPOT peptide array binding signal intensity
RLSRLLLSLPPESFT | 49

Reference: the supplement of paper PMC4466140
